{
  "source": "PubChem BioAssay AID720519",
  "about": "(National Center for Advancing Translational Sciences (NCATS), 2013)",
  "note": "Inconclusive results are not listed. Where a call stands in place of a potency, no number is given. Active and inactive are the calls of the source. The call rests on the fitted dose curve; in most records, active means well fitted activation curve with a large enough effect; inconclusive means small, poorly fitted or top-dose-only effect; inactive means flat fitted curve, though single readings scatter. Potency means the concentration at half of the fitted maximal effect.",
  "data": [
    {"experiment": "qHTS for Inhibitors of Cell Surface uPA Generation: Confirmatory Assay for Cherry-picked Compounds", "details": "cell surface uPA activity generation, qHTS confirmation; series mostly up to 115 µM", "description": "The overall objective of this project is to perform a quantitative high throughput screen (qHTS) to identify novel compounds that inhibit the generation of cell surface urokinase activity. The urokinase plasminogen activator (uPA) is one of the two primary endogenous systems that mediate plasminogen activation into plasmin. Members of this system, including uPA and its receptor (uPAR), are overexpressed in several malignant tumors. This system plays a major role in adhesion, migration, invasion and metastasis of cancer cells. Small molecule inhibitors of the uPA system will serve as probes to understand the molecular mechanisms of the uPA cascade and better understanding the micro-environmental circumstances that facilitate the activation of plasminogen by uPA, and finally may provide novel candidate agents for anticancer drug therapy.\n[…] […] Upon inhibition of the uPA activation cascade, the subsequent cell surface uPA activity-dependent translocation of LF into the cytoplasm is inhibited. ATP-Lite is used to measure intracellular ATP concentrations (measure cell viability) which remain increased if LF entry into the cytoplasm is inhibited. This validation assay was performed using a small set of cherry picked compounds. Activation of cell viability (increase in luminescence signal) due to inhibition of the cell surface uPA generation is the desired outcome of this assay.\nNIH Chemical Genomics Center [NCGC]\nNIH Molecular Libraries Probe Centers Network [MLPCN]\nAssay Submitter (PI): Thomas Bugge, National Institute of Dental and Craniofacial Research, NIH\nCultured RAW 264.7 were dispensed into 1536-well clear bottom, white walled tissue culture plates at a density of 4000 cells/well and were incubated overnight (12-16 h) at 37 C in a 5% CO2 incubator. Serially diluted compounds (1:5 dilution) in 23 nl DMSO were added to cells (0.0024 uM to 3.83 uM final concentration). […] Compound and reagent-treated plates were incubated for 24 h at 37 C in a 5% CO2 incubator. Three microliter of PerkinElmer ATPlite was then added to each well and luminescence was detected using the PerkinElmer ViewLux plate reader for a 5 sec exposure.", "values": [
      {"smiles": "C=CCc1cc(S(=O)(=O)c2ccc(O)c(CC=C)c2)ccc1O", "Potency": "inactive"},
      {"smiles": "O=C(COC(=O)c1ccc2ncsc2c1)NCc1cccc(Cl)c1", "Potency": "inactive"},
      {"smiles": "Cc1ccnc(NS(=O)(=O)c2ccc(NC(=O)C3C4C=CC(C4)C3C(=O)O)cc2)n1", "note": "(stereo not given)", "Potency": "inactive"},
      {"smiles": "COc1ccc2[nH]cc(S(=O)(=O)c3ccc(C(C)C)cc3)c(=O)c2c1", "Potency": "inactive"},
      {"smiles": "O=C(C[n+]1ccccc1)Nc1ccccc1C(F)(F)F", "Potency": "inactive"},
      {"smiles": "COc1ccc(C[C@@H]2OC3(C=CC(=O)C=C3)O[C@H]2Cc2ccc(OC)cc2)cc1", "Potency": "inactive"},
      {"smiles": "CCNc1nc(Nc2ccc(C)c(Cl)c2)c2cnn(C)c2n1", "Potency": "inactive"},
      {"smiles": "CN(C)C(=S)Nc1ccc(S(=O)(=O)N2CCCCC2)cc1", "Potency": "inactive"},
      {"smiles": "COc1ccc(/C(C)=N/N2CCOCC2)c(O)c1", "Potency": "inactive"},
      {"smiles": "CCn1c(CNc2ccc(F)cc2)nnc1SCC(=O)Nc1ccccc1OC", "Potency": "inactive"},
      {"smiles": "C[C@H](CO)N1C[C@H](C)[C@@H](CN(C)C(=O)Nc2ccccc2)Oc2c(NS(=O)(=O)c3ccccc3)cccc2C1=O", "Potency": "inactive"},
      {"smiles": "COc1ccc(N2CCN(C(=O)COc3ccc4c(C)c(C)c(=O)oc4c3C)CC2)cc1", "Potency": "inactive"},
      {"smiles": "O=C(OCC(=O)N1CCOCC1)c1c(Cl)ccc(Cl)c1Cl", "Potency": "inactive"},
      {"smiles": "O=[N+]([O-])c1ccccc1C=NNC(=S)NN=Cc1ccccc1[N+](=O)[O-]", "Potency": "inactive"},
      {"smiles": "O=C(NNC(=O)c1ccc2ccccc2c1)Nc1ccc(F)cc1", "Potency": "inactive"},
      {"smiles": "C/C(=N\\NC(=O)c1cccc([N+](=O)[O-])c1)c1cccnc1", "Potency": "inactive"},
      {"smiles": "Cc1ccc2oc(C(=O)N(Cc3ccc(N(C)C)cc3)C3CCS(=O)(=O)C3)c(C)c2c1", "note": "(stereo not given)", "Potency": "inactive"},
      {"smiles": "COc1ccc(CC(=O)OCC(=O)NNC(=O)c2ccccc2)cc1", "Potency": "inactive"},
      {"smiles": "CCNC(=S)NNC(=O)C(c1ccccc1)c1ccccc1", "Potency": "inactive"},
      {"smiles": "CCN(C(=O)c1c(C)noc1C)c1c(N)n(Cc2ccccc2)c(=O)[nH]c1=O", "Potency": "inactive"},
      {"smiles": "CCOc1ccc(OCC)c(NC(=O)c2ccc(CNc3c(N4CCCC4)c(=O)c3=O)cc2)c1", "Potency": "inactive"},
      {"smiles": "O=C(Cc1ccc(Cl)cc1)c1c[nH]c(C(=O)NCCCn2ccnc2)c1", "Potency": "inactive"},
      {"smiles": "CC(CCc1ccccc1)NC(=O)c1ccc(NC(=O)c2cccc(Br)c2)cc1", "note": "(stereo not given)", "Potency": "inactive"},
      {"smiles": "CC(C)OC(=O)c1ccc(N2CCN(c3ccccc3F)CC2)nc1", "Potency": "inactive"},
      {"smiles": "COCCNS(=O)(=O)c1cc(OC)c(C)cc1C", "Potency": "inactive"},
      {"smiles": "Cc1ccc(S(=O)(=O)N2CCOCC2)cc1C(=O)OC1CCOC1=O", "note": "(stereo not given)", "Potency": "inactive"},
      {"smiles": "CCN(CC)CCNC(=O)/C(=C/c1cn(CC)c2ccccc12)NC(=O)c1cc(OC)c(OC)c(OC)c1", "Potency": "inactive"},
      {"smiles": "COc1ccc(C(C)=O)cc1CSC(=N)N", "Potency": "inactive"},
      {"smiles": "COc1cccc(NC(=O)c2nnn(CC(=O)Nc3cc(C)cc(C)c3)c2N)c1", "Potency": "inactive"},
      {"smiles": "Cc1cc(N)n(Cc2ccc(Cl)cc2)n1", "Potency": "inactive"},
      {"smiles": "CCOc1ccc(-n2cnc3scc(-c4ccc(OC)c(OC)c4)c3c2=O)cc1", "Potency": "inactive"},
      {"smiles": "OCCN(Cc1ccccc1)CC(O)COc1ccc2c(c1)OCO2", "note": "(stereo not given)", "Potency": "inactive"},
      {"smiles": "Cc1cc(C)c(S(=O)(=O)N2CCCOC2CNC(=O)C(=O)NCc2cccs2)c(C)c1", "note": "(stereo not given)", "Potency": "inactive"},
      {"smiles": "COC(=O)/C(C#N)=C\\c1c(OC)[nH]c2ccccc12", "Potency": "inactive"},
      {"smiles": "CC(C)Cn1cnc2c(N)nc3ccccc3c21", "Potency": "inactive"},
      {"smiles": "Cc1c(NC(=O)C(C)OC(=O)CCC2CCCC2)c(=O)n(-c2ccccc2)n1C", "note": "(stereo not given)", "Potency": "inactive"},
      {"smiles": "CCOc1ncccc1C(=O)NCc1ccccc1Cl", "Potency": "inactive"},
      {"smiles": "O=C(Nn1cnnc1)c1ccc(Cl)c(Cl)c1", "Potency": "inactive"},
      {"smiles": "Cc1cccc(CNc2ccc(C(CC(N)=O)NC(=O)c3cccc(Br)c3)cc2[N+](=O)[O-])c1", "note": "(stereo not given)", "Potency": "inactive"},
      {"smiles": "COC(=O)c1c(NC(=O)c2c(OC)cccc2OC)sc2c1C(C(=O)OC)CC2", "note": "(stereo not given)", "Potency": "29.3 µM (active)"}
    ]}
  ]
}
